For 64 compounds, cytotoxicity call results are on record in the antibiotic and cytotoxicity screens of Wong et al. (2023).

In all, about 39,000 compounds went through this assay and about 3,300 (8.5%) were called active. The list comes from a sample in which actives are over-represented; it also holds similar structures and randomly drawn compounds.

In the experiment the test system is HepG2. The experiment is described as follows: cytotoxicity call (relative viability < 0.9). As to conditions: 10 µM.
For the compound `Nc1ccc(N2CCNCC2)cc1`, the cytotoxicity call is “inactive”.
The value for `O=C1NC(=S)NC(=O)C1c1ccccc1` was “inactive”; that for `C[C@H](CO)N1C[C@H](C)[C@H](CN(C)C(=O)Oc2ccc3ccccc3c2)OCc2cnnn2CCCC1=O` was “inactive”; that for `O=C1N[C@@H]2C(=C[C@H](O)[C@@H](O)[C@H]2O)c2cc3c(c(O)c21)OCO3` was “active”.
With `CCN1C[C@]23CNC[C@@H](C[C@H]2S1(=O)=O)O3` the entry was “inactive”; with `CC(C)=CCCC1(C)C=Cc2c(O)c3c(c(CC=C(C)C)c2O1)OC12C(=CC4CC1C(C)(C)OC2(CC=C(C)C(=O)O)C4O)C3=O` (centres undefined), “inactive”; with `CC1(C)OCC2(CNC2)CO1`, “inactive”.
Consider `Nc1ccc(-c2ccccc2)cc1`, for which the cytotoxicity call was “inactive”.
The value for `CC(=O)Oc1ccc(Cl)c2cccnc12` was “active”; that for `CN[C@@H]1[C@@H]2[C@H]3CCN2C[C@H]1O3` was “inactive”.
The value for `C[N+]1(C)C2CCC1CC(OC(=O)C(CO)c1ccccc1)C2.O=[N+]([O-])[O-]` (centres undefined) was “inactive”; that for `COC(=O)[C@]1(Cc2ccccc2N=[N+]=[N-])N=C(c2ccc(OCCCO)cc2)O[C@@H]1c1ccccc1CN=[N+]=[N-]` was “inactive”.
With `Cl.NCCc1cc(O)c(O)cc1O` the entry was “inactive”.
On to `C#CCO[C@H]1CN2CCC1CC2`, for which the cytotoxicity call was “inactive”.
With `NC(=N[N+](=O)[O-])NCCC[C@H](N)C(=O)O` the entry was “inactive”; with `CCOC(OCC)P(=O)(O)CCCN`, “inactive”.
Turning to `COc1ccc([C@@H](CN)C(C)C)cc1OC`, the cytotoxicity call was “inactive”.
With `O=C1[O][SbH]23[O]C(=O)[C@H]([O]2)[C@H]2[O][SbH]4([O]C(=O)[C@H]([O]4)[C@H]1[O]3)[O]C2=O` the entry was “active”; with `CC12C(=O)OC(=O)C1(C)C1CCC2O1` (centres undefined), “active”.
With `CCCCCCCCCCCCCCCC[n+]1ccccc1.[Cl-]` the entry was “active”; with `COC(=O)[C@@]1(Cc2ccccc2CN=[N+]=[N-])N=C(c2ccc(OCCCO)cc2)O[C@H]1c1ccccc1N=[N+]=[N-]`, “inactive”; with `C[C@H]1CN([C@@H](C)CO)C(=O)CCCn2nncc2CO[C@H]1CN(C)C(=O)Oc1ccc2ccccc2c1`, “inactive”.
The value for `NCC(=O)c1ccccc1` was “inactive”; that for `c1ccc(N2CCNCC2)nc1` was “inactive”; that for `Oc1ccc(Cl)cc1` was “inactive”.
Take `NCc1cccnc1`: the cytotoxicity call is “inactive”.
The value for `CC12CCC(=O)C=C1CCC1C2CCC2(C)C(O)CCC12` (centres undefined) was “inactive”.
In the case of `COC(=O)C1=CCCN(C)C1`, the cytotoxicity call was “inactive”.
With `CC12C=CC(=O)C=C1CCC1C2CCC2(C)C(=O)CCC12` (centres undefined) the entry was “inactive”; with `O[C@H]1CNC[C@@H]1N1CCCC1`, “inactive”.
For `Cc1ccc2nc(CCN)[nH]c2c1`, the cytotoxicity call was “inactive”.
The value for `CC(C)NC(=O)[C@H]1CCS(=O)(=O)[C@H]2CNC[C@@H]12` was “inactive”.
The value for `CC(=O)OC(C)(C)/C=C/C(=O)C(C)(O)[C@H]1[C@H](O)C[C@@]2(C)[C@H]3CC=C4[C@@H](C[C@H](O)C(=O)C4(C)C)[C@]3(C)C(=O)C[C@]12C` (some centres undefined) was “active”.
The value for `O=C1CC[C@]2(CCCN(Cc3cnc[nH]3)C2)N1` was “inactive”; that for `CN1C(=O)[C@]23CC4=CC=C[C@H](O)[C@H]4N2C(=O)[C@@]1(CO)SS3` was “active”.
For `N#Cc1c(Cl)c(Cl)c(Cl)c(C#N)c1Cl`, the cytotoxicity call was “active”.
The value for `Cc1cc(C(=O)N2CC[C@H]3[C@@H]2CCN3C)no1` was “inactive”; that for `CC1=C2C3OC(=O)C(C)C3CCC2(C)C=CC1=O` (centres undefined) was “inactive”.
With `C[C@H](CO)N1C[C@H](C)[C@H](CN(C)C(=O)Oc2ccccc2)OCc2ccccc2-c2c(n(C)c3ccccc23)C1=O` the entry was “inactive”; with `O=C(NC(=O)c1c(F)cccc1F)Nc1cc(Cl)c(OC(F)(F)[C@@H](F)C(F)(F)F)cc1Cl`, “inactive”.
The value for `CC(C)[N+](C)(CCC(C(N)=O)(c1ccccc1)c1ccccc1)C(C)C.[I-]` was “inactive”; that for `C1CCNCC1` was “inactive”.
Take `CNC(=O)Oc1ccc2c(c1)[C@]1(C)CCN(C)[C@@H]1N2C.CNC(=O)Oc1ccc2c(c1)[C@]1(C)CCN(C)[C@@H]1N2C.O=S(=O)(O)O`: the cytotoxicity call is “inactive”.
In the case of `O=C1NC(=O)C(=C[C@@H]2CC=CCC2)C(=O)N1`, the cytotoxicity call is “inactive”.
With `COc1cc2c(cc1OC)C1CC(=O)C(CC(C)C)CN1CC2` (centres undefined) the entry was “active”; with `CCCCCCCCCCCCCCCC[n+]1ccccc1`, “active”; with `COc1ccc(OC(=O)N(C)C[C@@H]2OCc3ccccc3-c3c(n(C)c4ccccc34)C(=O)N([C@H](C)CO)C[C@H]2C)cc1`, “inactive”.
With `N[C@@H](Cc1ccccc1)c1ccc2c(c1)OCCO2` the entry was “inactive”; with `CN1[C@@H]2CNc3ccccc3[C@@H]2[C@@H]1CO`, “inactive”.
The value for `CCN1C(=O)/C(=C/c2ccc[nH]2)C(=O)NC1=S` was “inactive”; that for `CC1CCC2(NC1)OC1CC3C4CC=C5CC(O)CCC5(C)C4CCC3(C)C1C2C` (centres undefined) was “inactive”; that for `C[C@H]1O[C@H](n2cnc3c(N)ncnc32)C[C@H]1O` was “inactive”.
For the compound `CNCC(=O)c1ccc(O)cc1`, the cytotoxicity call was “inactive”.
The value for `Cc1ccc(OC(=O)N(C)C[C@H]2OCc3ccccc3-c3c(n(C)c4ccccc34)C(=O)N([C@@H](C)CO)C[C@@H]2C)cc1` was “active”.
Take `Cc1cc(O)c2c(=O)c3c(O)cc(O)c4c5c(O)cc(O)c6c(=O)c7c(O)cc(C)c8c1c2c(c34)c(c78)c65`: the cytotoxicity call is “active”.
With `N#[N+]CC(=O)CC[C@H](N)C(=O)O` the entry was “inactive”.
With `O=S1(=O)COC2(CNC2)CN1` the entry was “inactive”.
With `C[C@@H]1C(=O)NC[C@H]2CN(CC3CC3)C[C@@H]21` the entry was “inactive”.
In the case of `CCN1CCN(c2nc(=O)cc(C)[nH]2)CC1`, the cytotoxicity call is “inactive”.
With `CC12CCC3C(CCC4CC(O)CCC43C)C1CCC2O` (centres undefined), the cytotoxicity call is “inactive”.
The value for `Cc1cc(C2=NO[C@](c3cc(Cl)cc(Cl)c3)(C(F)(F)F)C2)ccc1C(=O)NCC(=O)NCC(F)(F)F` was “inactive”.
With `CC[C@H]1/C=C/C=C/C[C@@H](C)[C@H](O)[C@@](C)(O)C(=O)[C@@H](C)[C@H](O)[C@@H](C)C(=O)[C@@H](C)[C@H](O)[C@@H](C)/C=C/C(=O)O[C@@H]2[C@H](C)[C@H](CC1)O[C@]1(CC[C@H](C)[C@H](C[C@@H](C)O)O1)[C@H]2C` the entry was “inactive”; with `Cl.c1ccc2c(c1)OCC(C1=NCCN1)O2` (centres undefined), “active”.
With `NC(=O)c1ccc(N)nc1` the entry was “active”.
